Most compounds without a hit are left out; they make up all but 2.4% or so of the library.
M1 PAM: potentiates human M1 receptor response to acetylcholine | CHO-K1 hM1, Fluo-8 calcium fluorescence, ACh EC20; 0% = ACh EC20, 100% = maximal ACh | activation, % at 3 µM | actives 0.088% (n = 360,000); in the data active means activation above about 19%, passing the limit was not always enough
Target sequence (P11229 whole entry, looked up): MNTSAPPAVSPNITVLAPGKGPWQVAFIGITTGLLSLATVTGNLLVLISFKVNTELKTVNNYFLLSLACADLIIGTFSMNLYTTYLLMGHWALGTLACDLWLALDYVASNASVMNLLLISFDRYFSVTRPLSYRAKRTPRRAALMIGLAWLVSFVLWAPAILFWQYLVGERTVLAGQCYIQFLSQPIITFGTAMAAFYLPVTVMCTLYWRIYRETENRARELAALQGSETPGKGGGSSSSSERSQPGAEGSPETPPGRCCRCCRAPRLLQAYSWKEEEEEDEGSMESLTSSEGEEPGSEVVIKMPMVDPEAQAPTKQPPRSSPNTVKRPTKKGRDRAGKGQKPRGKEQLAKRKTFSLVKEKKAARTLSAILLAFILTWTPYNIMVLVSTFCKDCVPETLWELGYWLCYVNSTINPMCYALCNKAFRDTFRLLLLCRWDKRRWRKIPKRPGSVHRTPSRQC
CHRM1 agonist: human M1 muscarinic receptor agonism. actives 0.33% (n = 360,000). AID 588814. activation, % at 3 µM. P11229. CHO-K1 hM1, Fluo-8 calcium fluorescence, agonist mode; 0% DMSO, 100% acetylcholine EC100;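 active means activation above the run's mean compound activation plus 3 SD, cut at about 16% in these data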;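 further: peak over basal fluorescence ratio within a 140 s kinetic read after compound addition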
CHRM1 antagonist: antagonists of human M1 muscarinic receptor | CHO-K1 hM1, Fluo-8 calcium fluorescence, ACh EC80 antagonist | inhibition, % at 3 µM | actives 1.3% (n = 360,000);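 active means percent inhibition above its own plate's cutoff, namely the mean of that plate's compound wells plus 3 SD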;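 further: peak over basal fluorescence ratio during 140 s after agonist addition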
M1 PAM parental: counter-screen for M1 PAMs: effect in parental CHO-K1 cells; activation, % at 3 µM; ATP EC20, Fluo-8 calcium fluorescence; 0% at ATP EC20, 100% at ATP max; actives 0.02% (n = 360,000);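 active means activation above the run cutoff, the mean activation of all test compounds plus 3 SD, cut at about 40% in these data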;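 further: peak over basal fluorescence ratio in a 140 s read after ATP addition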
M1 ag parental: M1 agonist counterscreen hit in parental CHO-K1 cells. AID 602248. activation, % at 3 µM. Fluo-8 calcium fluorescence; scaled to maximal ATP response, vehicle zero. actives 0.48% (n = 360,000); in the data active means activation above about 15%;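 further: untransfected CHO-K1 host cells lacking M1 receptor as counterscreen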
CHO-K1 Ca antag: nonselective inhibitor or artifact in parental CHO-K1 cells | ATP-induced calcium, Fluo-8 fluorescence | inhibition, % at 3 µM | actives 0.6% (n = 360,000);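 active means inhibition above a per-plate cutoff, the plate's mean sample inhibition plus 3 SD, cut at about 24% in these data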
Of the large screens only hits and unclear results are named; the others gave an inactive call.

O=C(c1ccc(S(=O)(=O)Nc2ccccc2F)cc1)N1CCN(c2ccccn2)CC1	CHRM1 antagonist 51
CCC(CC)CN1CCC(CN2C(=S)NC[C@@H]2[C@@H](C)CC)CC1	none
O=C(NC1CCCC1)c1cc(COc2ccc3ncccc3c2)on1	CHRM1 antagonist 31
N#Cc1ccccc1Cn1cc(/C=C/[N+](=O)[O-])c2ccccc21	CHRM1 antagonist 50
Cc1c(C(=O)NNC(=S)Nc2cccc(Cl)c2)nnn1-c1ccccc1	none
COc1ccc2ccc(O)c(CN3CCN(S(=O)(=O)c4cc([N+](=O)[O-])ccc4C)CC3)c2c1	none
CCOc1ccc(Cl)cc1CNCCCSc1ncccn1	M1 ag parental 19
O=C(O)CC(C(=O)OC1CCCCC1)N1CCOCC1 (configuration not stated)	CHO-K1 Ca antag 31.4
CC(CNCc1ccc2c(c1)OCO2)NCc1ccc2c(c1)OCO2 (configuration not stated)	M1 PAM parental 43
O=C(CN1C(=O)/C(=C/c2ccco2)SC1=S)Nc1ccc(C(=O)O)c(O)c1	none
COC(=O)C1CCN(S(=O)(=O)c2cn(C)c(=O)n(C)c2=O)CC1	none
Cc1ccc(/C=C/c2nc3ccccc3c(=O)n2CCc2ccccc2)cc1	CHO-K1 Ca antag 26
CCOC(=O)NC(NCCc1ccccc1)(C(F)(F)F)C(F)(F)F	none
FC(F)(F)c1cc(CCN2CCNC[C@@H]2CC2CCCCC2)cc(C(F)(F)F)c1	CHRM1 antagonist 36
O=C(CCCCCn1c(=S)[nH]c2cc3c(cc2c1=O)OCO3)N1CCN(Cc2ccccc2)CC1	none
Cc1ccc(NC(=O)CSc2nnc(CNC(=O)c3c(F)cccc3Cl)o2)cc1	CHO-K1 Ca antag 25.9
OC(C#CCN1CCCCCC1)(c1ccccc1)c1cccnc1 (configuration not stated)	CHRM1 antagonist 98.8
CC(C)(C)OC(=O)NCCCCCNC(=O)c1nc[nH]c1C(=O)NCCCCCNC(=O)OC(C)(C)C	CHRM1 antagonist 44
CN(Cc1ccccc1O)CC1CCCN(CCc2ccc(Cl)cc2)C1 (configuration not stated)	CHRM1 antagonist 80
CN(C(=O)Cn1c(Cl)nc2c1c(=O)n(C)c(=O)n2C)C1CCS(=O)(=O)C1 (configuration not stated)	CHRM1 antagonist 23
CC(=NNc1nc2ccccc2s1)c1ncccn1	CHO-K1 Ca antag 27
O=C(COC(=O)/C=C/c1ccc(Cl)c(Cl)c1)NC1CCCC1	none
Cc1ccc(S(=O)(=O)NCCNC(=O)c2ccccc2)cc1	none
COc1ccc(CN2CCCC(C(=O)Nc3cccc(-n4cccn4)c3)C2)cc1 (configuration not stated)	none
CSc1ccccc1NS(=O)(=O)c1ccccc1	CHO-K1 Ca antag 25
Cc1cccc(OC2(c3ccccc3)OC(=O)c3ccccc32)c1C (configuration not stated)	CHRM1 antagonist 36
Cc1ccc(NC(=O)C2CCCN(S(=O)(=O)c3cnc[nH]3)C2)cc1C (configuration not stated)	none
CCOC(=O)c1ccc(NC(=S)NCC(O)c2ccccc2)cc1 (configuration not stated)	CHRM1 antagonist 34
Cc1c(C(c2cccc([N+](=O)[O-])c2O)c2c(C)n(C)n(-c3ccccc3)c2=O)c(=O)n(-c2ccccc2)n1C	none
COc1ccc(S(=O)(=O)NCC2CCCN(Cc3ccc(OC)cc3F)C2)cc1 (configuration not stated)	none
Cc1ccccc1CN1CCN(CC(=O)NCCCN2CCN(c3ccc(F)cc3)CC2)C1=O	CHO-K1 Ca antag 29
O=C(C1CCCCC1)N1CCC(c2nc3c(nnn3Cc3ccccc3Cl)c(=O)[nH]2)CC1	none
O=C1NC[C@H](CCCCN2C[C@H](Cc3ccc(O)cc3)N(CCC3CCCCC3)C(=O)C2=O)N(CC2CCCCC2)C1=O	none (no result: M1 PAM, CHRM1 agonist, CHRM1 antagonist)
Cc1ccc(S(=O)(=O)N2CCOCC2)cc1NC(=O)COC(=O)CNC(=O)c1ccc(Oc2ccccc2)cc1	CHO-K1 Ca antag 25
CCNC(=O)C1CCCN(Cc2ccc(C(=O)OCC)cc2)CC1 (configuration not stated)	CHRM1 antagonist 64.6
Cc1ccc(Cl)cc1N1CCN(C(=S)NCCc2ccccc2)CC1	none
COc1cc(OC)cc(C(=O)NCC(=O)NC(C)CCc2ccccc2)c1 (configuration not stated)	none
Nc1ncnc2c1ncn2[C@@H]1O[C@H](CO)C[C@H]1O	CHO-K1 Ca antag 24
CC(C)(C)c1ccc(C(O)c2ncc(-c3ccccc3Cl)[nH]2)cc1 (configuration not stated)	none
O=C(Nc1ccccc1)c1cccc(NC(=O)c2ccco2)c1	none
COc1ccc(CN2C(=O)c3cccnc3C2=O)cc1S(=O)(=O)N1CCCC(C)C1 (configuration not stated)	none
CC(=O)C[C@@H](O)CC(=O)[C@@H]1OC(=O)CCCCC/C=C/Cc2ccccc21	none
CCCCN(C(=O)COC(=O)c1nc2nc(C)cc(C)n2n1)C1CCS(=O)(=O)C1 (configuration not stated)	none
CN(Cc1ccccc1)S(=O)(=O)c1ccc(N2CCCC2=O)cc1	M1 ag parental 16
CC(C)CC(=O)Nc1sc2c(c1C#N)CC(C)(C)NC2(C)C	none
CN(C)CCC(Oc1ccccc1OCc1ccccc1)c1ccccc1 (configuration not stated)	CHRM1 antagonist 46
N#Cc1c(-c2ccccc2Cl)cc(C2CC2)nc1N	CHRM1 agonist 42, M1 PAM parental 43, M1 ag parental 25
O=C(CCC(=O)N1CCN(c2ccc(Cl)c(Cl)c2)CC1)c1ccccc1	CHRM1 antagonist 43.8
O=S(=O)(c1ccccc1)N1CCN(Cc2c(O)ccc3ccccc23)CC1	none
COc1ccc(-n2ncc3c2CC(C)(C)CC3NC(=O)CCN2CCCC2=O)cc1 (configuration not stated)	none
CC(CCc1ccc(O)cc1)NC(c1ccccc1)c1ccc(Cl)cc1 (configuration not stated)	none
O=C(c1ccco1)N1CCN(c2ccc(Cl)c(Cl)c2)CC1	CHRM1 antagonist 33.1, CHO-K1 Ca antag 26.2
CSCC[C@@H](C(=O)NCCCCCCCCCCC(=O)N1CCNCC1)n1cc(CCO)nn1	none
Cc1cccc(NC(=O)c2nc[nH]c2C(=O)NCCCCCNC(=O)OC(C)(C)C)c1	none
CCCc1nnc(SCC(=O)Nc2ccc3c(c2)OCCO3)n1CCOC	none
C/C=C(/C)C(=O)OC1CC(C)(C)C[C@H]2C3=CC[C@@H]4[C@@]5(C)CCC(O[C@@H]6O[C@@H](C(=O)O)[C@@H](O)C(O[C@@H]7OC[C@H](O)[C@@H](O)[C@@H]7O[C@@H]7OC(CO)C(O)[C@@H](O)[C@@H]7O)C6O[C@@H]6OC(CO)C(O)C(O)C6O)[C@@](C)(CO)[C@@H]5CC[C@]4(C)[C@]3(C)CC(O)[C@@]12CO (some centres not stated)	CHRM1 agonist 62, CHRM1 antagonist 73, M1 ag parental 67, CHO-K1 Ca antag 49
COc1nc(-c2cnccn2)sc1C	none
O=c1c2cc(Br)ccc2nc2n1CCCCC2	CHRM1 antagonist 86
O=C(Nc1ccn(CCCN2CCN(c3ncccn3)CC2)c(=O)n1)OCc1ccccc1	CHRM1 antagonist 22
CC(C)N(CCNC(=O)c1ccc(CS(=O)(=O)c2c(Cl)cccc2Cl)o1)Cc1ccccc1	CHRM1 antagonist 45
N/C(Cc1ccccc1Sc1ccccc1)=N\O	none
COc1cccc(NC(=O)c2ccc(CN3CCN(c4ccccc4)CC3)cc2)c1	CHRM1 antagonist 20

Screening results: PubChem, The Scripps Research Institute Molecular Screening Center
